From the supplement of paper PMC10849652
Targets with a hit are over-represented here; the source holds about 7,900 in all. About 0.6% of all pairs of compound and target were hits. Unmarked numbers belong to inactive results.

How the values were obtained:
Assay in all cases: log2 fold change, soluble protein after heating vs DMSO (PISA); higher = thermal stabilisation; K562 cells, 10 uM, 30 min; active = over 0.2 and 3.5 SD of the protein, either way, in both replicates (recomputed)
[1] = compound: C#Cc1cccc(Nc2ncnc3cc(OCCOC)c(OCCOC)cc23)c1 [erlotinib]
Summary of the method: (§1)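 Soluble protein was defined as the supernatant after 21,000xg for 90 min. It came from K562 cells at 2×10^6 cells/mL given 10 μM compound for 30 min, heated in aliquots for 3 min across 48°C-58°C, pooled, and extracted in PBS with 0.5% NP-40 at 4°C, and was quantified by TMTpro 16plex LC-MS/MS with equalised channel sums. Thermal stability against control samples, from duplicates, is reported as log2 fold change.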

[2] = compound: C/C(=N\NC(=O)C1=CC(=CC=C1)S(=O)(=O)N2CCOCC2)/C3=C(C=CC(=C3)Cl)O
Summary of the method: as §1

[3] = compound: C1=CC(=C(C=C1Cl)C2=NC3=NC=CN=C3C(=N2)NC4=CC=NC=C4)F
Summary of the method: as §1

[4] = compound: C1=CC(=CC=C1C2=NC3=C(N2)C=C(C=C3)C(=O)N)OC4=CC=C(C=C4)Cl
Summary of the method: as §1

[5] = compound: C1=CC2=C(C=CC(=C2)/C=C\3/C(=O)NC(=NCC4=CC=CS4)S3)N=C1
Summary of the method: as §1

[6] = compound: C1=CC2=NC=CN=C2C=C1/C=C/3\C(=O)NC(=O)S3
Summary of the method: as §1

[7] = compound: C1=CC=C(C=C1)C2=NC(=C(N2)C3=CC=NC=C3)C4=CC(=C(C=C4)Cl)O
Summary of the method: as §1

[8] = compound: C1=CC=C2C(=C1)C3=NNC4=CC=CC(=C43)C2=O
Summary of the method: as §1

[9] = compound: C1CCN(C1)C(=O)NC2=CC=CC(=C2)NC3=NC=C(C(=N3)NCCC4=CN=CN4)Br
Summary of the method: as §1

[10] = compound: C1CN(CCC1(CC2=CC=C(C=C2)Cl)N)C3=NC=NC4=C3C=CN4
Summary of the method: as §1

[11] = compound: C1COCCN1CCN2C3=CC=CC=C3N=C2NC(=O)C4=CC(=CC=C4)[N+](=O)[O-] [IRAK-1-4 Inhibitor I]
Summary of the method: as §1

[12] = compound: C=CC(=O)N1CCC[C@@H](n2nc(-c3ccc(Oc4ccccc4)cc3)c3c(N)ncnc32)C1 [ibrutinib]
Summary of the method: as §1

[13] = compound: CC(=O)c1cnc2ccc(-c3cc(Cl)c(O)c(Cl)c3)nc2c1N[C@H]1CC[C@H](CN(C)C)CC1
Summary of the method: as §1

[14] = compound: CC(C)(C)Cn1c(N)nc2ccc(-c3[nH]c(C(C)(C)C)nc3-c3ccc(F)cc3)nc21 [ralimetinib]
Summary of the method: as §1

[15] = compound: CC(C)(O)CC(=O)NCCn1ccc2ncnc(Nc3ccc(Oc4cccc(C(F)(F)F)c4)c(Cl)c3)c21
Summary of the method: as §1

[16] = compound: CC(C)C1=C2N=C(C=C(N2N=C1)NCC3=CC=CC=C3)NCCCCCCN
Summary of the method: as §1

[17] = compound: CC(C)C[C@@H](C=O)NC(=O)[C@H](CC(C)C)NC(=O)[C@H](CC(C)C)NC(=O)OCc1ccccc1
Summary of the method: as §1

[18] = compound: CC(C)N(C[C@H]1O[C@@H](n2cnc3c(N)ncnc32)[C@H](O)[C@@H]1O)[C@H]1C[C@@H](CCc2nc3cc(C(C)(C)C)ccc3[nH]2)C1 [pinometostat]
Summary of the method: as §1

[19] = compound: CC1=C(C(CC(=O)N1)C2=CC=C(C=C2)C(F)(F)F)C(=O)NC3=C(C=C4C(=C3)C=NN4)F
Summary of the method: as §1

[20] = compound: CC1=C(C2=C(C=C1)C(=O)C3=CC=CC=C3N2CCCN)C
Summary of the method: as §1

Sequence of UniProt Q96JG6 (Q96JG6 whole entry, looked up): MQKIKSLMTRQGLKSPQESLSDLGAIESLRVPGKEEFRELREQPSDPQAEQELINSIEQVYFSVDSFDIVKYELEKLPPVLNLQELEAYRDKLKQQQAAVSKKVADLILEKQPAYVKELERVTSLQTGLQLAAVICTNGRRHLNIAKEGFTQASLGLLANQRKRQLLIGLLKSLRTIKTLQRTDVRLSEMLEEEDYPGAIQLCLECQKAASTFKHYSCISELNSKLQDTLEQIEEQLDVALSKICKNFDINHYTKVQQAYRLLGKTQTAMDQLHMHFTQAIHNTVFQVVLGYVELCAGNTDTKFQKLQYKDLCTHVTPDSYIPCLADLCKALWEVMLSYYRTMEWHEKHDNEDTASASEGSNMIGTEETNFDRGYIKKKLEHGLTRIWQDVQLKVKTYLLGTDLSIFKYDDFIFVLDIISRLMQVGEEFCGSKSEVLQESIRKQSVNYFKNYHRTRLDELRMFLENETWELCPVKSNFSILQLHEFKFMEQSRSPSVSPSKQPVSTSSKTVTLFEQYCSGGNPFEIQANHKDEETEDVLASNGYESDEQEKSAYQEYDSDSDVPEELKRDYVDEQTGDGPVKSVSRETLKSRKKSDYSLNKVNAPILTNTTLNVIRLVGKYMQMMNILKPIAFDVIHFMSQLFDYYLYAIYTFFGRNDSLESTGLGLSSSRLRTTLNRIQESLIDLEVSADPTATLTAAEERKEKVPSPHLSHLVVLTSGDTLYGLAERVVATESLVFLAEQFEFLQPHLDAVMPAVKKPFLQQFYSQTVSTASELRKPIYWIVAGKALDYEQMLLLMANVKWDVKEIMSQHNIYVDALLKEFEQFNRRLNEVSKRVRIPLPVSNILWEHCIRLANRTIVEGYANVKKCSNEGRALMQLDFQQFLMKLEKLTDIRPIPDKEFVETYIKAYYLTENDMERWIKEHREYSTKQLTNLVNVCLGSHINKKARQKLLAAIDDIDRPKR
Sequence of UniProt Q13263 (Q13263 whole entry, looked up): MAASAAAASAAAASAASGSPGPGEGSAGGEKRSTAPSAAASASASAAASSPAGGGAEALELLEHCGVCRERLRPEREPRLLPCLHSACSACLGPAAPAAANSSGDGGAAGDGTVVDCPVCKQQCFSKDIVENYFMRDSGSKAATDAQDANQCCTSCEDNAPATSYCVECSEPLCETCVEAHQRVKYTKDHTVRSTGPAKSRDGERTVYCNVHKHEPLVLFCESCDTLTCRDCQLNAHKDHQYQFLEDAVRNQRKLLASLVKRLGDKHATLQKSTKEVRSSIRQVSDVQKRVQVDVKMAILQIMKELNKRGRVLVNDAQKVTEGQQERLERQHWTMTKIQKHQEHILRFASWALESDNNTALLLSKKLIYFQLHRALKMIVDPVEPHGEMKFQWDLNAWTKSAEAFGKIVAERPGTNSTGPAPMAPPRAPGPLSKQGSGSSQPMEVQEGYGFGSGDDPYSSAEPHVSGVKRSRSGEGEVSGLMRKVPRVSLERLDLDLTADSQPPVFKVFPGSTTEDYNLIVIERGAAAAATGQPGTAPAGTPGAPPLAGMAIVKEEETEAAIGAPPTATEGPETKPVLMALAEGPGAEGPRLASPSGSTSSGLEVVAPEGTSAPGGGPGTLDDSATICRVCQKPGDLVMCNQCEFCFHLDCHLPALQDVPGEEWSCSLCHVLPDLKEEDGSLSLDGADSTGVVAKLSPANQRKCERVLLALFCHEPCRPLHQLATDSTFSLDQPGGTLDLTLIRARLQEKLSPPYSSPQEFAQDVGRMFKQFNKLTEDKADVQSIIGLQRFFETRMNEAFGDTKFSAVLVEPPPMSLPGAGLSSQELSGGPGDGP
Sequence of UniProt Q6ZXV5 (Q6ZXV5 whole entry, looked up): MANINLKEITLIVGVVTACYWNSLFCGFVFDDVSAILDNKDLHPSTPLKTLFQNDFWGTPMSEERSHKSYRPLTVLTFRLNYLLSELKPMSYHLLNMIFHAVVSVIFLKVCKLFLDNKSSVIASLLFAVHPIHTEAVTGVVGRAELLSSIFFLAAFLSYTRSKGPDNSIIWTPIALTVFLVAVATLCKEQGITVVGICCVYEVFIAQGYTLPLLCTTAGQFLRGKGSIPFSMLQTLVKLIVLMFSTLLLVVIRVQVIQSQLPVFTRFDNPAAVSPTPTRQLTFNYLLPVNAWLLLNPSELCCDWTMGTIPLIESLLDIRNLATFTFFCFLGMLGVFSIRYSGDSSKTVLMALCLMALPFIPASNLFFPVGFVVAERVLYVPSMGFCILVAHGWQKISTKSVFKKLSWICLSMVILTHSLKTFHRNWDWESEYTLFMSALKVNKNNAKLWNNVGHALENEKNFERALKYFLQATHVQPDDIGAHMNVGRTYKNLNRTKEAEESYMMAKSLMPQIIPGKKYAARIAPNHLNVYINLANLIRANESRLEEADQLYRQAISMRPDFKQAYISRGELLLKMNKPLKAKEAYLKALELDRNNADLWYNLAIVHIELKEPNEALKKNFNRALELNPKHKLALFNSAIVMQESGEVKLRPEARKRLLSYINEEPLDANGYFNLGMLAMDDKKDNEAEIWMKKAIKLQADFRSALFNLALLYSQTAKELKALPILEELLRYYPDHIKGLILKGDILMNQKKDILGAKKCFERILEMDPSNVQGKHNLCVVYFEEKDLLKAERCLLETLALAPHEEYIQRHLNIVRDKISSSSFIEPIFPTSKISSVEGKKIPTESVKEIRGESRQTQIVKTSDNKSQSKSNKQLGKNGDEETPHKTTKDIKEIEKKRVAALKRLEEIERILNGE
Sequence of UniProt P07951 (P07951 whole entry, looked up): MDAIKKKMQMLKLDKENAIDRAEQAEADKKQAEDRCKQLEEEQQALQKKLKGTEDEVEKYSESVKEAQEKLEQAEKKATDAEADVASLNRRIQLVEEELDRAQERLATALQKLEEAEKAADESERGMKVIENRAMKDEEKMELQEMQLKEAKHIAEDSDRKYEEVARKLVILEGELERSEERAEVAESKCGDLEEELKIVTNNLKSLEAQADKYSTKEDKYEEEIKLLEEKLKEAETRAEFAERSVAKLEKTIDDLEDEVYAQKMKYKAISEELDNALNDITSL
Sequence of UniProt Q9BV38 (Q9BV38 whole entry, looked up): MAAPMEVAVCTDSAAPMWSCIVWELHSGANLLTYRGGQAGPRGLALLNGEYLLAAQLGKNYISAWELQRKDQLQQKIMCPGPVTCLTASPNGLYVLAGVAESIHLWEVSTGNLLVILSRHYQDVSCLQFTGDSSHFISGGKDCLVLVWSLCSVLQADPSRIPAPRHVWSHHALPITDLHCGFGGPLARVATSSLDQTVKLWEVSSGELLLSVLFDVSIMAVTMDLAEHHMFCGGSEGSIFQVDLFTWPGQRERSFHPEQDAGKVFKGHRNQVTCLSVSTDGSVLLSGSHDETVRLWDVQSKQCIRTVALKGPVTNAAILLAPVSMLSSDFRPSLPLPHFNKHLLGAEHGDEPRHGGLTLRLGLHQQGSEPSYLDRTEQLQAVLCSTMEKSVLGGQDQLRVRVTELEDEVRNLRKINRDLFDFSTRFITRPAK
Sequence of UniProt Q641Q2 (Q641Q2 whole entry, looked up): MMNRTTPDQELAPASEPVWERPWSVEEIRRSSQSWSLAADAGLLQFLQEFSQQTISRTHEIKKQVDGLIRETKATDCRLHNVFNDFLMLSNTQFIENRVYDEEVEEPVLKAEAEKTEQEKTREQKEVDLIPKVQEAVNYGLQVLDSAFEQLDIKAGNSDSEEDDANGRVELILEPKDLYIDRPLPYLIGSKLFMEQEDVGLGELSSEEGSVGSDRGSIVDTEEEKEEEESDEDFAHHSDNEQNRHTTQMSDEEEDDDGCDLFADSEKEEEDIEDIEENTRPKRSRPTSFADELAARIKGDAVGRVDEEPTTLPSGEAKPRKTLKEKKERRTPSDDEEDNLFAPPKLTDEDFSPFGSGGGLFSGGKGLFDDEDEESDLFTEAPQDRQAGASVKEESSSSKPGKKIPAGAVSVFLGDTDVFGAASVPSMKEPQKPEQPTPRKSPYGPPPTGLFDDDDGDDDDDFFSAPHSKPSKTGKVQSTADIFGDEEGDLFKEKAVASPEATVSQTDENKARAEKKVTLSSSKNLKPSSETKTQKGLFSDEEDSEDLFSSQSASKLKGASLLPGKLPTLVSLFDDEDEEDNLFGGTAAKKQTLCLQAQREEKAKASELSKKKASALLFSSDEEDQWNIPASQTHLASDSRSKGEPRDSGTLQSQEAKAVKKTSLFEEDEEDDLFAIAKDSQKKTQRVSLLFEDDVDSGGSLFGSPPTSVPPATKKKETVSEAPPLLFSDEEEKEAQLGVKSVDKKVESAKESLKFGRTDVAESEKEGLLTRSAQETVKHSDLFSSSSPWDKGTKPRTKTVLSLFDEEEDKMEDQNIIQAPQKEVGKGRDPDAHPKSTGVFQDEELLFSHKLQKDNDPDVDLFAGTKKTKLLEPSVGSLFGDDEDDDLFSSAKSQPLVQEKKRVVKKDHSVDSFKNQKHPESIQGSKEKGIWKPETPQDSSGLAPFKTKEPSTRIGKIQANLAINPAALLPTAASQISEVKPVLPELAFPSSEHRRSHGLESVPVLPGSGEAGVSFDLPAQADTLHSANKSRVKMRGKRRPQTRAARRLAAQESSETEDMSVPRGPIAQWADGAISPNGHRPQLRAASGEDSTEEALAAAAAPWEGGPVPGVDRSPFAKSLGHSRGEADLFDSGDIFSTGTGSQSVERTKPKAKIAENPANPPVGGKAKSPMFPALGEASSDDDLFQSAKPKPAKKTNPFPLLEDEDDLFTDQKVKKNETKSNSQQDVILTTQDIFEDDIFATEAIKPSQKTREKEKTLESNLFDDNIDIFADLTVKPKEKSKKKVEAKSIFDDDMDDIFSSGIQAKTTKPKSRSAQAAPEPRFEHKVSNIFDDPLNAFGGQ
Sequence of UniProt Q9Y3C0 (Q9Y3C0 whole entry, looked up): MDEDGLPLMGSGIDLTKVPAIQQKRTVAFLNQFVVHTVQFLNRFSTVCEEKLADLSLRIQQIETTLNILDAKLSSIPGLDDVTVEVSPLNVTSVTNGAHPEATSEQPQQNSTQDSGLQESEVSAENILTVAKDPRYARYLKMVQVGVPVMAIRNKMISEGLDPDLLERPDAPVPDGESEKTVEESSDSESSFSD

Target	log2 fold change [1]	log2 fold change [2]	log2 fold change [3]	log2 fold change [4]	log2 fold change [5]	log2 fold change [6]	log2 fold change [7]	log2 fold change [8]	log2 fold change [9]	log2 fold change [10]	log2 fold change [11]	log2 fold change [12]	log2 fold change [13]	log2 fold change [14]	log2 fold change [15]	log2 fold change [16]	log2 fold change [17]	log2 fold change [18]	log2 fold change [19]	log2 fold change [20]
TRMT2A (UniProt Q8IZ69)	0	0.069	-0.124	0.07	-0.016	-0.009	-0.026	-0.09	0.031	-0.011	-0.028	0.005	-0.098	0.039	0.013	-0.146	0.034	0.085	0.018	-0.142
TSFM (UniProt P43897)	0.037	-0.004	0.302	-0.206	0.189	0.044	0.11	-0.069	-0.016	0.095	-0.065	-0.134	-0.067	0.011	-0.254	0.069	-0.058	-0.08	-0.066	0.258
TPM2 (UniProt P07951)	-0.05	0.009	0.417	0.021	-0.146	0.025	0.102	0.02	-0.069	0.101	0.013	-0.018	0.027	0.059	-0.053	0.037	-0.163	-0.1	0.079	-0.103
TMEM179B (UniProt Q7Z7N9)	0.042	-0.016	0.073	0.032	-0.009	0.034	-0.107	-0.032	-0.165	-0.005	0.04	-0.05	-0.061	-0.008	-0.24	-0.011	-0.021	-0.024	0.017	0.019
TMTC3 (UniProt Q6ZXV5)	0	0	0.007	0.023	0.042	0.002	0.001	-0.001	-0.064	-0.014	0.007	-0.033	-0.007	0	0.022	-0.218	0.028	-0.019	-0.008	0.018
TOMM20 (UniProt Q15388)	0.073	-0.01	-0.013	0.004	0.012	0.018	0.049	-0.006	0.007	0.027	0.006	0	0.003	-0.017	0.118	-0.343 (active)	0.047	0.022	-0.021	0.018
WDR18 (UniProt Q9BV38)	0.058	0.039	0.024	-0.015	-0.111	0.031	-0.045	0.011	-0.035	0.065	-0.005	-0.03	-0.007	0.064	0.025	0.008	-0.102	0.028	0.011	-0.962 (active)
VPS50 (UniProt Q96JG6)	0.008	0.094	-0.003	-0.017	0.088	0.025	0.023	-0.019	-0.022	-0.021	-0.046	-0.009	-0.003	0.12	-0.138	-0.099	0.053	-0.014	0.025	0.023
WASHC2A (UniProt Q641Q2)	0.008	-0.026	-0.025	0.002	0.004	0.058	-0.072	-0.037	0.029	-0.017	-0.002	-0.013	0.054	0.013	0.047	-0.266 (active)	0.025	0.033	-0.004	-0.044
XPNPEP1 isoform 3 (UniProt Q9NQW7)	-0.005	-0.069	0.067	0.022	0.076	-0.003	0.048	0.04	0	0.033	0.07	-0.002	-0.011	-0.03	-0.016	-0.135	-0.073	-0.006	-0.014	0.045
TMEM214 (UniProt Q6NUQ4)	-0.068	0.016	-0.019	0.001	0.015	0.017	-0.044	-0.025	0.009	-0.088	-0.076	-0.063	0.028	-0.03	0.019	0.066	0.044	0.073	0.014	0.074
TRIM4 (UniProt Q9C037)	0.004	0.031	0.035	-0.199	0.002	-0.01	-0.029	0.135	-0.111	-0.073	-0.157	0.173	-0.063	0.023	-0.183	-0.078	-0.013	0.173	-0.023	0.089
XPNPEP3 (UniProt Q9NQH7)	0.019	-0.275 (active)	0.017	0.06	0.067	0.026	-0.005	0	0.005	0.083	0.061	0.044	0.019	-0.013	0.021	-0.002	-0.018	-0.015	-0.003	-0.028
WASHC3 (UniProt Q9Y3C0)	0.029	-0.015	0.053	0.007	0.12	0.036	0.017	-0.114	-0.041	0.059	0.096	0.015	0.023	-0.033	0.024	-0.166	-0.041	-0.074	0.059	0.032
TRIM28 (UniProt Q13263)	0.001	0.077	0.041	-0.023	-0.021	0.018	-0.023	0.004	-0.013	-0.026	-0.008	-0.033	0.052	-0.003	-0.035	-0.087	0.018	-0.056	-0.002	-0.152
TMEM263 (UniProt Q8WUH6)	0.093	0.024	0.024	-0.012	0.058	-0.013	0.02	-0.101	0.036	0.022	0.083	0	0.026	-0.092	-0.303	-1.03 (active)	0.029	0.001	0.092	0.037
